High-throughput results deposited in PubChem by National Center for Advancing Translational Sciences (NCATS).
Rows were chosen to be rich in hits. Some 2.4% of all compounds tested hit in one or more screens of this group.
D2 ag-1: agonists of human D2 dopamine receptor; P14416; 0.53% of 340,000 active; activation, % at 2 µM; HEK293 T-REx D2 cells, calcium flux agonist mode; AID 485358;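 active means activation over 3 SD above normal in the single-dose calcium agonist read, cut at about 30% in these data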; further: 0% is about no effect
Target sequence (P14416 whole entry, looked up): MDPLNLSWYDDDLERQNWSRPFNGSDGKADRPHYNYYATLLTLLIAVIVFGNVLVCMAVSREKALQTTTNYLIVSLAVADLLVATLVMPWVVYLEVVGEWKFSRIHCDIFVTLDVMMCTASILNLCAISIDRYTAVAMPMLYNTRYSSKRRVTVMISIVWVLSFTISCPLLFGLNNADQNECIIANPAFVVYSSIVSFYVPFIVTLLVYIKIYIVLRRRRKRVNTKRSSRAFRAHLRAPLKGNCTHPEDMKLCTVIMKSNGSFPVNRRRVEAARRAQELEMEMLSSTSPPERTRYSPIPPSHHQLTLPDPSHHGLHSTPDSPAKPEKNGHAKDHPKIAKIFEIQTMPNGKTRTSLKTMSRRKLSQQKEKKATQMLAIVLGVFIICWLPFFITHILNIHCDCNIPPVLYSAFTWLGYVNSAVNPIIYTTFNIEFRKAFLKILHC
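Agonism is scored from calcium flux in a force-coupled, inducible HEK293 cell line expressing D2, read kinetically for 180 s after compound addition against dopamine controls.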
D2 ag-2: agonists of human D2 dopamine receptor (beta-arrestin); 0.084% of 360,000 active; AID 624465; activation, % (no concentration beside the values); P14416; DiscoveRx PathHunter D2 beta-arrestin, luminescence, 90 min; 100% = 57 uM dopamine signal; in the data active means activation above about 40%; inconclusive means between about 15% and that limit
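DiscoveRx PathHunter D2 beta-arrestin cells (2,100/well) attached overnight, then compound-stimulated 90 min at 37 C in HBSS/10 mM HEPES/0.1% Tween-20 buffer; beta-galactosidase complementation read by luminescence after 1 h at ambient temperature. Dopamine 57 uM final (EC100) as control.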
D2 antag: antagonists of human D2 dopamine receptor. inhibition, % at 10 µM. HEK293 TREx D2 cells, calcium flux, dopamine EC80. 2% of 340,000 active. P14416; in the data active means inhibition above about 30%; inactive means below that, where a call was filed; further: 0% is about no effect
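Antagonism is scored as inhibition of an EC80 dopamine-evoked calcium signal in a force-coupled, tetracycline-inducible HEK293 T-REx D2 line, with compound present 180 s before agonist.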
D2 PAM-1: positively modulates the human D2 dopamine receptor allosterically; 0.34% of 340,000 active; P14416; AID 485347; potentiation, % at 10 µM; HEK293 T-REx D2, calcium flux, EC20 dopamine potentiation;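 active means potentiation over 3 SD above the plate norm, cut at about 30% in these data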; further: 0% is about no effect
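Cells plated with tetracycline inducer and held overnight at 30 C; calcium dye loaded 30–90 min at room temperature; baseline taken, compound added and read 180 s; EC20 dopamine then added and read 180 s.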
D2 PAM-2: positive allosteric modulators of human D2 dopamine receptor; DiscoveRx D2 beta-arrestin cells, luminescence, 90 min; 100% = 57 uM dopamine signal; AID 624464; 0.23% of 360,000 active; potentiation, % (test concentration not listed); in the data active means potentiation above about 50%; inconclusive means mostly about 30% to 49%
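D2 cells co-treated with compound plus 50 nM dopamine (EC20) for 90 min at 37 deg C to detect potentiation. Beta-arrestin recruitment was read as enzyme-fragment luminescence after 1 h at ambient temperature. Full response was set by 57 uM dopamine.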
D3 ag: activates human D3 dopamine receptor beta-arrestin recruitment. DiscoveRx D3 beta-arrestin cells, luminescence, 90 min. shares compounds with D2 ag-1. Potency, µM (titrated, usually from 76.9 µM), inactives show at the top dose activation, actives largely listed as activators. AID 720506. 4% of 2,300 active;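 further: potency means the concentration at half of the fitted maximal effect; 100% = dopamine control response; nearly all actives have a fitted effect of over 70% in size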
D2 ag-3: activates human D2 dopamine receptor in D3 counterscreen; Potency, µM (series often up to 76.9 µM), without a hit: at the top dose activation, hits mostly activators; DiscoveRx PathHunter D2 beta-arrestin, luminescence, 90 min; response scale: percent relative to full dopamine signal; 5.9% of 2,300 active; shares compounds with D2 ag-1; further: potency means the concentration at half of the fitted maximal effect; % of control where 0% means no effect; nearly all actives have a fitted effect of over 70% in size
* = called active by the depositor; ? = inconclusive; nt = no result given. Unless noted, the call rests on the fitted dose curve; in most records, active means well fitted activation curve with a large enough effect; inconclusive means small, poorly fitted or top-dose-only effect; inactive means flat fitted curve, though single readings scatter.

SMILES | D2 ag-1 | D2 ag-2 | D2 antag | D2 PAM-1 | D2 PAM-2 | D3 ag | D2 ag-3
CCCC1=Nc2cc(C(=O)NC3CCC(C)CC3)ccc2Sc2ccccc21 (centres undefined) | nt | nt | nt | -5 | nt | nt | nt
c1ccc(CCN2CCC(N3CCN(c4ccccc4)CC3)CC2)cc1 | 74* | ? | 72* | -21 | -4 | ? | ?
CCOc1ccccc1NC(=O)c1cccn(Cc2ccccc2C)c1=O | 1 | nt | nt | 12 | nt | nt | nt
O=C(Nc1ccc2c(c1)OCO2)c1cccn(Cc2ccc(F)cc2)c1=O | 1 | nt | nt | 2 | nt | nt | nt
Clc1ccc2c(c1)C(c1ccccc1Cl)=NCc1nnc(N3CCN(CCSc4ccccc4)CC3)n1-2 | 0 | -5 | -7 | -6 | -4 | nt | nt
COC(=O)C1=C(c2ccc(OC(F)(F)F)cc2)C[C@@H]2CC[C@H]1N2C(=O)NCC1CC1 | -1 | -2 | -4 | -12 | -15 | nt | nt
OC(CCNCCc1c[nH]c2ccccc12)C(F)(F)Cl (centres undefined) | 14 | -4 | 53* | -43 | 3 | nt | nt
CCCCOCCCN1C(C)=CC(=C2C(=O)NC(=S)NC2=O)C=C1C | 0 | -4 | 18 | -10 | -1 | -11% | -5%
Cc1ccc(-c2nc(CN3C(=O)CN=C(c4ccccc4Cl)c4cc(Cl)ccc43)c(C)o2)cc1 | 3 | nt | nt | 2 | nt | nt | nt
CCOC(=O)C1CCN(Cc2ccc(Cl)nc2)CC1 | 47* | 4 | 47* | -20 | -13 | -3% | 1%
NCCc1ccc(O)cc1 | 51* | -4 | 47* | 13 | -12 | ? | 8%
Cc1ccccc1Cn1cccc(C(=O)Nc2nc3ccccc3s2)c1=O | 1 | nt | nt | nt | nt | nt | nt
CCCCCc1nc2c(c(=O)c3ccccc3n2C)c(=O)n1C1CCCCCC1 | 36* | -2 | 46* | -15 | -6 | 16% | 3%
CNCCc1c[nH]c2ccccc12 | 11 | 5 | 16 | -7 | -20 | nt | nt
c1cc(CNCCc2ccc3c(c2)OCO3)ccn1 | -1 | 4 | -20 | 8 | -32 | ? | 3%
Cc1cccc(C2CC(=O)Oc3c2c(=O)oc2ccccc32)c1 (centres undefined) | nt | nt | nt | 0 | nt | nt | nt
COc1cc2ccc(=O)oc2c2ccoc12 | 0 | 0 | -31 | 2 | -36 | nt | nt
Nc1c(C(=O)Nc2ccc(OC(F)(F)F)cc2)sc2nc3c(cc12)N1CCC3CC1 | 0 | nt | nt | -3 | nt | nt | nt
O=C1c2ccccc2-c2c1nc1c([n+]2[O-])CCCC1 | 29 | -13 | 15 | -6 | -26 | -66% | -21%
Cc1oc2cc3oc(=O)c(CCC(=O)N4CCCCC4)c(C)c3cc2c1C | nt | nt | nt | 8 | nt | nt | nt
COC(=O)CC1=C(C(=O)OC)C2(C(=O)Nc3c(C)cccc32)C(C#N)=C(N)O1 (centres undefined) | 0 | 12 | 5 | 3 | 70* | nt | nt
CC(CCc1ccccc1)NC(C)C(O)c1ccc(O)cc1 (centres undefined) | 71* | -4 | 64* | -25 | -14 | 11% | 13%
Cc1ccc(C)c(CN2C(=O)c3ccccc3Sc3ccc(C(=O)N4CCC5(CC4)OCCO5)cc32)c1 | 1 | nt | nt | 6 | nt | nt | nt
